# In PubChem BioAssay (NCATS):
# Results filed as inconclusive are left out. Where a call stands in place of a potency, no number is given. A number with no mark means an inactive call. Active and inactive are the calls of the source. Calls come from the whole dose curve; tested in HEK293 reporter line. Residues, ends and D or L forms follow the SMILES beside them.
# Experiment: qHTS for Inhibitors of the Functional Ribonucleoprotein Complex (vRNP) of Lassa (LASV) Arenavirus: LASV Primary Screen - GLuc reporter signal (AID 1347082); note: nearly all actives have a fitted effect of over 60% in size
# Details: LASV minigenome vRNP, Gaussia luciferase reporter; series mostly up to 57.5 µM
row,Structure (SMILES),Potency
1,O=C1c2ccccc2C(=O)c2c1ccc(O)c2O,inactive
2,Oc1ccc(OCc2ccccc2)cc1,inactive
3,NC(=S)N/N=C/c1cccnc1,inactive
4,NCCNCCNCCN,inactive
5,COC(=O)[C@H](Cc1ccccc1)NC(=O)[C@@H](N)CC(=O)O (H-Asp-Phe-OMe),inactive
6,O=C(NCCO[N+](=O)[O-])c1cccnc1,inactive
7,O=C(O)[C@@H]1CSCN1,inactive
8,CCc1oc2ccccc2c1C(=O)c1cc(I)c(O)c(I)c1,inactive
9,Nc1ccc([N+](=O)[O-])c(C(F)(F)F)c1,inactive
10,O=P(O)(O)OCC(O)CO (centres undefined),inactive
11,CN1CCN(C(=O)C2CCCCC2)CC1,inactive
12,Cc1cc(CCCOc2c(C)cc(-c3noc(C(F)(F)F)n3)cc2C)on1,inactive
13,FC1(F)C(F)(F)C(F)(F)C2(F)C(F)(F)C(F)(F)C(F)(F)C(F)(F)C2(F)C1(F)F (centres undefined),inactive
14,COc1ccc(O)cc1,inactive
15,CCO[C@H](Cc1ccc(OCCc2ccc(OS(C)(=O)=O)cc2)cc1)C(=O)O,inactive
16,NC(=O)c1cc[n+](CC2=C(C(=O)[O-])N3C(=O)[C@@H](NC(=O)Cc4cccs4)[C@H]3SC2)cc1,inactive
17,CN1N=C(C(N)=O)CCC1=O,inactive
18,CN1CCC[C@@H]1c1cccnc1,inactive

# Experiment: qHTS for Inhibitors of the Functional Ribonucleoprotein Complex (vRNP) of Lassa (LASV) Arenavirus: Viability assay - alamar blue signal for LASV Primary Screen (AID 1347083); note: nearly all actives have a fitted effect of over 80% in size
# Details: cell viability, alamar blue fluorescence (LASV minigenome counter-screen); series mostly up to 57.5 µM
Structure (SMILES),Potency,"activity change, negative = reduced viability"
CCCCCN(CCCOC)C(=O)C(CCC(=O)O)NC(=O)c1ccc(Cl)c(Cl)c1 (centres undefined),inactive,
O=c1[nH]c(=O)n([C@H]2CCCO2)cc1F,inactive,
CCCCCCCCCCCCCCCCO,inactive,
CN1CCN(c2c(F)cc3c(=O)c(C(=O)O)cn4c3c2SCC4)CC1,inactive,
Cc1cc(OI)c(C(C)C)cc1-c1cc(C(C)C)c(OI)cc1C,inactive,
CC(O)CN(CCN(CC(C)O)CC(C)O)CC(C)O (centres undefined),inactive,
CC(=O)OCC[N+](C)(C)C,inactive,
NCCCCCC(=O)O,inactive,
NCC[C@H](O)C(=O)N[C@@H]1C[C@H](N)[C@@H](O[C@H]2O[C@H](CN)[C@@H](O)[C@H](O)[C@@H]2O)[C@H](O)[C@@H]1O[C@H]1O[C@H](CO)[C@@H](O)[C@H](N)[C@@H]1O,,-4.3% [at 0.757 µM]
CNCC(O)c1ccc(O)c(O)c1 (centres undefined),inactive,
NC(=O)NC1NC(=O)NC1=O (centres undefined),inactive,
C[C@H]1O[C@@H](n2cc(F)c(=O)[nH]c2=O)[C@H](O)[C@@H]1O,inactive,
CCO/C([O-])=N/c1c[n+](N2CCOCC2)no1,inactive,
O=C(O)Cc1sc(-c2ccccc2)nc1-c1ccc(Cl)cc1,inactive,
CCCCN(CCCC)CCCOC(=O)c1ccc(N)cc1,inactive,
COC(=O)/C=C(/C)N,inactive,
NCc1ccc(S(N)(=O)=O)cc1,inactive,
Cc1cccc(C)c1NC(=O)CN1CCCCCC1,inactive,
O=C(C1CCCCC1)N1CC(=O)N2CCCc3ccccc3C2C1 (centres undefined),inactive,

Structure (SMILES),Potency,"activity change, negative = reduced viability"
CCCCNC(=O)NS(=O)(=O)c1ccc(N)cc1,inactive,
O=C1c2ccccc2C(=O)c2c1ccc(O)c2O,inactive,
Oc1ccc(OCc2ccccc2)cc1,inactive,
NC(=S)N/N=C/c1cccnc1,inactive,
NCCNCCNCCN,inactive,
COC(=O)[C@H](Cc1ccccc1)NC(=O)[C@@H](N)CC(=O)O (H-Asp-Phe-OMe),inactive,
O=C(NCCO[N+](=O)[O-])c1cccnc1,inactive,
O=C(O)[C@@H]1CSCN1,inactive,
CCc1oc2ccccc2c1C(=O)c1cc(I)c(O)c(I)c1,inactive,
Nc1ccc([N+](=O)[O-])c(C(F)(F)F)c1,inactive,
O=P(O)(O)OCC(O)CO (centres undefined),inactive,
CN1CCN(C(=O)C2CCCCC2)CC1,inactive,
Cc1cc(CCCOc2c(C)cc(-c3noc(C(F)(F)F)n3)cc2C)on1,inactive,
FC1(F)C(F)(F)C(F)(F)C2(F)C(F)(F)C(F)(F)C(F)(F)C(F)(F)C2(F)C1(F)F (centres undefined),inactive,
COc1ccc(O)cc1,inactive,
CCO[C@H](Cc1ccc(OCCc2ccc(OS(C)(=O)=O)cc2)cc1)C(=O)O,inactive,
NC(=O)c1cc[n+](CC2=C(C(=O)[O-])N3C(=O)[C@@H](NC(=O)Cc4cccs4)[C@H]3SC2)cc1,inactive,
CN1N=C(C(N)=O)CCC1=O,inactive,
CN1CCC[C@@H]1c1cccnc1,inactive,

# Experiment: qHTS for Inhibitors of the Functional Ribonucleoprotein Complex (vRNP) of Lymphocytic Choriomeningitis Arenaviruses (LCMV): Viability assay - alamar blue signal for LCMV Primary Screen (AID 1347085); note: nearly all actives have a fitted effect of over 80% in size
# Details: alamar blue viability counter-screen, LCMV vRNP screen cells; series mostly up to 57.5 µM
Structure (SMILES),Potency,"activity change, negative = lower viability"
CCCCCN(CCCOC)C(=O)C(CCC(=O)O)NC(=O)c1ccc(Cl)c(Cl)c1 (centres undefined),inactive,
O=c1[nH]c(=O)n([C@H]2CCCO2)cc1F,inactive,
CCCCCCCCCCCCCCCCO,inactive,
CN1CCN(c2c(F)cc3c(=O)c(C(=O)O)cn4c3c2SCC4)CC1,inactive,
Cc1cc(OI)c(C(C)C)cc1-c1cc(C(C)C)c(OI)cc1C,inactive,
CC(O)CN(CCN(CC(C)O)CC(C)O)CC(C)O (centres undefined),inactive,
CC(=O)OCC[N+](C)(C)C,inactive,
NCCCCCC(=O)O,inactive,
NCC[C@H](O)C(=O)N[C@@H]1C[C@H](N)[C@@H](O[C@H]2O[C@H](CN)[C@@H](O)[C@H](O)[C@@H]2O)[C@H](O)[C@@H]1O[C@H]1O[C@H](CO)[C@@H](O)[C@H](N)[C@@H]1O,,-4.65% [at 0.757 µM]
CNCC(O)c1ccc(O)c(O)c1 (centres undefined),inactive,
NC(=O)NC1NC(=O)NC1=O (centres undefined),inactive,
C[C@H]1O[C@@H](n2cc(F)c(=O)[nH]c2=O)[C@H](O)[C@@H]1O,inactive,
CCO/C([O-])=N/c1c[n+](N2CCOCC2)no1,inactive,
O=C(O)Cc1sc(-c2ccccc2)nc1-c1ccc(Cl)cc1,inactive,
CCCCN(CCCC)CCCOC(=O)c1ccc(N)cc1,inactive,
COC(=O)/C=C(/C)N,inactive,
NCc1ccc(S(N)(=O)=O)cc1,inactive,
Cc1cccc(C)c1NC(=O)CN1CCCCCC1,inactive,
O=C(C1CCCCC1)N1CC(=O)N2CCCc3ccccc3C2C1 (centres undefined),inactive,

Structure (SMILES),Potency,"activity change, negative = lower viability"
CCCCNC(=O)NS(=O)(=O)c1ccc(N)cc1,inactive,
O=C1c2ccccc2C(=O)c2c1ccc(O)c2O,inactive,
Oc1ccc(OCc2ccccc2)cc1,inactive,
NC(=S)N/N=C/c1cccnc1,inactive,
NCCNCCNCCN,inactive,
COC(=O)[C@H](Cc1ccccc1)NC(=O)[C@@H](N)CC(=O)O (H-Asp-Phe-OMe),inactive,
O=C(NCCO[N+](=O)[O-])c1cccnc1,inactive,
O=C(O)[C@@H]1CSCN1,inactive,
CCc1oc2ccccc2c1C(=O)c1cc(I)c(O)c(I)c1,inactive,
Nc1ccc([N+](=O)[O-])c(C(F)(F)F)c1,inactive,
O=P(O)(O)OCC(O)CO (centres undefined),inactive,
CN1CCN(C(=O)C2CCCCC2)CC1,inactive,
Cc1cc(CCCOc2c(C)cc(-c3noc(C(F)(F)F)n3)cc2C)on1,inactive,
FC1(F)C(F)(F)C(F)(F)C2(F)C(F)(F)C(F)(F)C(F)(F)C(F)(F)C2(F)C1(F)F (centres undefined),inactive,
COc1ccc(O)cc1,inactive,
CCO[C@H](Cc1ccc(OCCc2ccc(OS(C)(=O)=O)cc2)cc1)C(=O)O,inactive,
NC(=O)c1cc[n+](CC2=C(C(=O)[O-])N3C(=O)[C@@H](NC(=O)Cc4cccs4)[C@H]3SC2)cc1,inactive,
CN1N=C(C(N)=O)CCC1=O,inactive,
CN1CCC[C@@H]1c1cccnc1,inactive,
